# PubChem BioAssay (Tox21)
# Results filed as inconclusive are left out. Active and inactive are the calls of the source. The call rests on the fitted dose curve; in most records, active means well fitted cell-killing curve with a large enough effect in the repeat runs (not every such curve was filed as active); inconclusive means weak or mixed curves, or effect the other way; inactive means no such curve, though single readings can be large or run the other way.
# Test: qHTS assay to identify small molecule antagonists of the farnesoid-X-receptor (FXR) signaling pathway - cell viability counter screen (AID 743221); further: nearly all actives have a fitted effect of over 50% in size
# Settings: FXR-bla HEK293T viability, CellTiter-Glo luminescence, 16 h; series mostly up to 62.6 µM
# From the text: National Center for Advancing Translational Sciences [NCATS]
# NIH Chemical Genomics Center [NCGC]
# U.S. Environmental Protection Agency [EPA]
# National Institutes of Environmental Health Sciences [NIEHS]
# National Toxicology Program [NTP]
# U.S. Food and Drug Administration [FDA]
# The farnesoid-X-receptor (FXR), a nuclear hormone receptor, is highly expressed in liver, intestine, kidney and adrenal cortex. Natural ligands of FXR are the bile acids (Cholic acid, Chenodeoxy cholic acid etc). FXR is an important regulator of diverse metabolic pathways, including the bile acid homeostasis, lipid and glucose metabolisms. FXR regulates the expression of target genes by binding either as a monomer or as a heterodimer with the retinoid X receptor (RXR). Numerous studies have reported that FXR exerts protective function during cholestasis, diabetes, liver regeneration, and cancer. To identify compounds that inhibit FXR signaling, GeneBLAzer FXR-UAS-bla HEK 293T cell line (Invitrogen, Carlsbad, CA) containing a beta-lactamase reporter gene under the control of a UAS response element was used to screen the Tox21 10K compound library. The cytotoxicity of the Tox21 compound library against the FXR-bla cell line was tested in parallel by measuring the cell viability using CellTiter-Glo assay in the same wells.
# Tox21 Assay Protocol Summary:
# FXR-bla cells were dispensed at 5000 cells/5uL/well in 1536-well black wall/clear bottom plates using a Multidrop Combi (Thermo Fisher Scientific, Waltham, MA) dispenser. After the assay plates were incubated at 37 C and 5% CO2 for 5 h, 23 nL of compounds dissolved in DMSO, positive controls or DMSO only was transferred to the assay plate by a Pintool station (Kalypsys, San Diego, CA), followed by addition of 1 uL Chenodeoxycholic acid (50 uM, final concentration in the wells). The assay plates were incubated at 37C for 16 h. After 1 uL of LiveBLAzerTM B/G FRET substrate was added using a Bioraptr Flying Reagent Dispenser (FRD) workstation (Beckman Coulter, Indianapolis, IN), the plates were incubated at room temperature for 2 h, and fluorescence intensity was measured by an Envision plate reader (PerkinElmer, Shelton, CT). For cell viability readout that measures cytotoxicity, 4uL/well of CellTiter-Glo reagent was added into the assay plates using a Bioraptr FRD. After 30 min incubation at room temperature, the luminescence intensity in the plates was measured using a ViewLux plate reader (PerkinElmer).
row,Structure (SMILES),outcome
1,CN(C)C=O,inactive
2,NC(N)=NC(N)=NCCc1ccccc1,inactive
3,NC(=O)N1c2ccccc2C=Cc2ccccc21,inactive
4,COc1cc(O)c(C(=O)c2ccccc2)cc1S(=O)(=O)O,inactive
5,CC(O)COc1ccccc1 (stereo not given),inactive
6,C[C@]12C[C@H](O)[C@H]3[C@@H](CCC4=CC(=O)CC[C@@]43C)[C@@H]1CC[C@@H]2C(=O)CO,inactive
7,CCCCNC(=O)NS(=O)(=O)c1ccc(N)cc1,inactive
8,COC1=CC(=O)C[C@@H](C)[C@]12Oc1c(Cl)c(OC)cc(OC)c1C2=O,inactive
9,C1CNCCN1,inactive
10,CCCCOC(=O)CCCCCCCCC(=O)OCCCC,inactive
11,COc1ccccc1NC(=O)CC(C)=O,inactive
12,COc1ccccc1O,inactive
13,C#C[C@]1(O)CC[C@H]2[C@@H]3CCC4=CC(=O)CC[C@@H]4[C@H]3CC[C@@]21CC,inactive
14,CCCCCCCC(=O)OCC(O)CO (stereo not given),inactive
15,COc1ccc(C(=O)c2ccccc2)c(O)c1,inactive
16,NCCNc1cccc2ccccc12,inactive
17,O=c1cc[nH]c(=O)[nH]1,inactive
18,CC(C)(C)NCC(O)c1ccc(O)c(CO)c1 (stereo not given),inactive
19,CCc1cc(C(N)=S)ccn1,inactive
20,Cc1cccc2ccccc12,inactive

row,Structure (SMILES),outcome
1,CC1(C)O[C@@H]2[C@@H](CO[C@@]3(COS(N)(=O)=O)OC(C)(C)O[C@@H]23)O1,inactive
2,CC(=O)OC/C=C(C)/C=C/C=C(C)/C=C/C1=C(C)CCCC1(C)C,inactive
3,O=[N+]([O-])c1ccc(O)cc1,inactive
4,CCn1cc(C(=O)O)c(=O)c2ccc(C)nc21,inactive
5,NC(=O)OCC(COC(N)=O)c1ccccc1,inactive
6,Nc1ccc(N=Nc2ccccc2)c(N)n1,inactive
7,COCC(C)N (stereo not given),inactive
8,C#C[C@]1(O)CC[C@H]2[C@@H]3CCc4cc(O)ccc4[C@H]3CC[C@@]21C,inactive
9,C/C=C/c1ccc(O)c(OC)c1,inactive
10,Cc1c(N(C)C)c(=O)n(-c2ccccc2)n1C,inactive
11,O=C(OCc1ccccc1)c1ccccc1,inactive
12,OC[C@@H](O)[C@@H](O)[C@H](O)[C@H](O)CO,inactive
13,NC(=O)c1ccc([N+](=O)[O-])cc1Cl,inactive
14,CN(C)Cc1cc(CN(C)C)c(O)c(CN(C)C)c1,inactive
15,CO[C@H]1C=CO[C@@]2(C)Oc3c(C)c(O)c4c(O)c(c(/C=N/N5CCN(C)CC5)c(O)c4c3C2=O)NC(=O)/C(C)=C\C=C[C@H](C)[C@H](O)[C@@H](C)[C@@H](O)[C@@H](C)[C@H](OC(C)=O)[C@@H]1C,inactive
16,CC(C)=CCC/C(C)=C/CO,inactive
17,Nc1cccc(N)c1,inactive
18,CCCCOCCOCCSC#N,inactive
19,CN/C(=C\[N+](=O)[O-])NCCSCc1ccc(CN(C)C)o1,inactive
20,CC(=O)c1ccc(S(=O)(=O)NC(=O)NC2CCCCC2)cc1,inactive
